Screening results from PubChem.
uPA surface inh – blocks generation of uPA at the cell surface; cell surface uPA generation assay, qHTS; Potency, µM (doses to about 38.3 µM), for inactives: at the highest dose activity change, negative = inhibition, usual class: inhibitors; 330,000 tested, 0.31% active; AID 540303; active means well fitted inhibition curve with a large enough effect; inconclusive means small, poorly fitted or top-dose-only effect; inactive means no such curve, though single readings can be large or run the other way; tested in mouse RAW 264.7 cells; further: potency means the concentration at half of the fitted maximal effect; nearly all actives have a fitted effect of over 55% in size
IL-1B inflam inh – inhibitors of inflammasome signaling (IL-1 beta secretion) | 360,000 tested, 4.7% active | activity change, % at 57.5 µM | AID 743279 | THP-1 LPS/ATP IL-1B secretion, AlphaLISA, 16 h; stronger effect = lower value; in the data active means activity change below about -50%; inconclusive means mostly about -30% to -49%
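THP-1 cells pretreated 1 hr with compounds (up to 57.5 uM final), then stimulated with LPS (250 ng/mL final) plus ATP (1.25 mM final); secreted IL-1B measured by AlphaLISA after 16 hr, decreased signal indicating inhibition.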
HT1080-NT tox – kills 2HG-producing HT-1080-NT fibrosarcoma cells; 360,000 tested, 1.6% active; AID 686970; Potency, µM (doses to about 46.1 µM), without a hit: at the top dose activity, negative = less viability, usual class: cytotoxic; HT-1080-NT fibrosarcoma viability, CellTiter-Glo ATP luminescence, 48 h;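 further: NT is the 2HG producing partner of a matched IDH1 knockdown line; potency means the concentration at half of the fitted maximal effect; 0% = DMSO-treated cells and -100% = media-only wells without cells; nearly all actives have a fitted effect of over 55% in size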
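Fibrosarcoma NT cells, 750 per well in 5% FBS RPMI, were exposed to compound for 48 hours. Viability: CellTiter-Glo luminescence.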
HT1080 IDH1KD tx – kills HT-1080 cells with IDH1 knockdown; AID 686971; 360,000 tested, 2% active; Potency, µM (doses to about 46.1 µM), without a hit: top-dose activity, negative = toxicity, most hits filed as cytotoxic; HT-1080 IDH1 knockdown viability, ATP luminescence, 48 h;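 further: potency means the concentration at half of the fitted maximal effect; 0% = DMSO wells and -100% = cell-free medium wells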
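After a 2 h attachment period, IDH1KD HT-1080 cells took pin-transferred compound for 48 h at 37 °C; ATP-based luminescence after 10 min room-temperature reagent incubation reported viability.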
TDP1 cell noCPT – qHTS for Inhibitors of human tyrosyl-DNA phosphodiesterase 1 (TDP1): qHTS in cells in absence of CPT; DT40 Tdp1-/- hTDP1 cells, no CPT, ATP luminescence, 48 h; Potency, µM (top dose mostly 46.2 µM), without a hit: top-dose activity change, negative = growth inhibition, actives largely listed as inhibitors; 420,000 tested, 15% active; further: potency means the concentration at half of the fitted maximal effect; nearly all actives have a fitted effect of over 55% in size
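Cells were dispensed at 400 per well, compounds added by pin tool, plates incubated ≥48 hr at 37 °C, then CellTiter-Glo added for 30 min at room temperature before luminescence reading. Line: DT40 Tdp1-/- complemented with hTDP1; camptothecin omitted.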
DT40 TDP1 CPT – growth inhibition of DT40 Tdp1-/-;hTDP1 cells with camptothecin (screen for TDP1 inhibitors); AID 686979; chicken DT40 Tdp1-/-;hTDP1 cells + 20 nM CPT, ATP luminescence, 48 h; Potency, µM (highest dose often 46.2 µM), for the others: at the highest dose activity change, negative = growth inhibition, usual class: inhibitors; 420,000 tested, 12% active; further: potency means the concentration at half of the fitted maximal effect; nearly all actives have a fitted effect of over 55% in size
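Cell growth measured by CellTiter-Glo luminescence after a minimum 48 h, 37 C compound exposure with 20 nM CPT in Tdp1-knockout DT40 cells stably expressing hTDP1, seeded 400/well; qHTS titration format.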
The depositor's hits bear a star; i = inactive; ? = inconclusive; · = no result given; [ ] = remark or other dose. Rows were chosen to be rich in hits. Some 19% of all compounds tested hit in one or more screens of this group. Unless noted, the call rests on the fitted dose curve; in most records, active means well fitted curve in the direction sought with a large enough effect; inconclusive means small, poorly fitted or top-dose-only effect, or another doubt; inactive means no such curve, though single readings can be large; an effect the other way counts as inactive or inconclusive. Unless noted, on the % scale 0 is the no-effect control and ±100 the full control effect.

SMILES	uPA surface inh	IL-1B inflam inh	HT1080-NT tox	HT1080 IDH1KD tx	TDP1 cell noCPT	DT40 TDP1 CPT
COc1ccc(-c2[nH]c(-c3ccc(Cl)cc3)nc2SCC(=O)Nc2nccs2)cc1	?	-16.4	?	?	23.1µM*	16.4µM*
CCOc1ccc(N2C(=O)/C(=C\c3ccc(OC)c(O)c3)S(=O)(=O)C2c2cccc([N+](=O)[O-])c2)cc1 (configuration not stated)	·	-1.2	0.5%	-1.0%	?	-28.5%
CCC(c1nnnn1C(C)(C)CC)N(CCCO)Cc1cc2cccc(C)c2[nH]c1=O (configuration not stated)	-6.0%	-14.6	-0.4%	-9.2%	-21.5%	-15.8%
Cc1nc2cnc(N(C)C)nc2n(CCc2ccccc2)c1=O	·	·	·	·	8.2µM*	5.17µM*
O=c1[nH]c2ccccc2c(O)c1-[n+]1ccccc1	0.8%	12.6	-0.9%	-2.1%	17.7%	0.1%
O=C(Cc1ccc(NC(=O)N2CCSc3ncccc32)cc1)NCc1cccc(Cl)c1	·	·	·	·	20.6µM*	?
Cc1cccc(C(=O)OCC(=O)c2csc(N3CCCCC3)n2)c1[N+](=O)[O-]	-0.6%	18.1	1.6%	6.5%	?	?
CC1(C)NC(=O)N(CC(O)CN(c2ccccc2)S(=O)(=O)c2ccccc2[N+](=O)[O-])C1=O (configuration not stated)	9.3%	7.4	6.8%	21.6%	-6.3%	9.2%
COc1ccc(Br)c(C(=O)Nc2cc3c(cc2N2CCOCC2)n(C)c(=O)n3C)c1	·	·	·	·	?	23.1µM*
CC(=O)Nc1cccc(/C(C)=N/Nc2ccc(S(=O)(=O)Nc3ccccc3C(=O)O)cc2[N+](=O)[O-])c1	5.8%	0.0	5.5%	3.3%	-12.7%	-14.7%
c1ccc2[nH]c(CSc3nnc(-c4ccncc4)o3)nc2c1	-1.2%	14.7	-6.7%	-3.0%	?	?
CCCN1C(=O)c2ccccc2CC1(C)C(=O)NC1CCCCC1 (configuration not stated)	·	·	·	·	-24.2%	-22.5%
Cc1cccc(OCCCCn2c(CO)nc3ccccc32)c1	20.2%	-2.0	-10.5%	-4.7%	?	?
CC(C)(C)c1ccc(OCCNC(=S)Nc2ccccc2)cc1	3.8%	-107.3*	?	16.4µM*	5.8µM*	2.91µM*
COc1cc(C(=O)N2CCN(c3ccc([N+](=O)[O-])cc3)CC2)ccc1OCc1c(C)noc1C	4.4%	-8.1	-1.7%	-8.4%	16.4µM*	?
COc1ccc(C2NC(=O)c3sc4nc(C)c(C(C)=O)c(-c5ccc(Cl)cc5)c4c3N2)cc1 (configuration not stated)	4.8%	5.5	5.3%	2.1%	?	?
CN1CCN(/C=N/c2sc3c(c2C#N)CCCCC3)CC1	-9.3%	3.4	1.1%	-5.7%	?	?
Cn1nc(C(C)(C)C)cc1C(=O)NCc1ccc2c(c1)OCO2	-23.4%	4.9	?	?	1.84µM*	4.61µM*
Cc1ccc(Cn2nnc3c(=O)n(CC(=O)N4CCN(c5ccccc5)CC4)cnc32)cc1	6.3%	?	5.2%	-25.9%	?	20.6µM*
Cc1cccc(Cn2c(=O)n(CCC(=O)NCc3ccc4c(c3)OCO4)c(=O)c3sccc32)c1	·	·	·	·	-20.6%	-3.4%
Clc1cccc(Cc2c(-c3ccco3)nc3c4ccccc4ccn23)c1	·	-2.2	?	?	?	?
COc1cccc(Cn2c(=O)c(-c3ccccc3)nc3cnc(N(C)C)nc32)c1	·	·	·	·	2.1%	?
COc1ccc(C(=O)NNC(=S)NC(=O)C(C)(C)C)cc1	-1.5%	-101.6*	-27.7%	?	7.31µM*	6.51µM*
CN(C)S(=O)(=O)c1ccc(N2C(=O)CC2(/C=C/c2ccccc2)C(=O)NC2CCCC2)cc1 (configuration not stated)	-1.0%	-7.2	2.0%	-8.9%	?	?
CCN(c1ccccc1)c1nnc(NC(=O)Nc2cccc(C(F)(F)F)c2)s1	·	·	·	·	-24.0%	-22.0%
SMILES	uPA surface inh	IL-1B inflam inh	HT1080-NT tox	HT1080 IDH1KD tx	TDP1 cell noCPT	DT40 TDP1 CPT
COc1ncccc1-c1ccc2nncn2c1	·	0.0	14.5%	5.7%	0.3%	18.7%
COc1ccc(-c2cc(C(=O)Nc3cc(S(=O)(=O)N4CCOCC4)ccc3N3CCOCC3)c3ccccc3n2)cc1	26.7%	-16.6	-19.2%	-23.1%	-25.7%	?
COc1ccc(C(=O)On2c(-c3ccc(Br)cc3)nc3ccccc3c2=O)cc1	-10.5%	?	?	?	18.4µM*	?
CC(C)N1C/C(=C/c2cccnc2)C(=O)/C(=C/c2cccnc2)C1	?	-104.1*	6.51µM*	5.8µM*	1.64µM*	1.64µM*
CC1SC(=S)N(c2ccc(N(C)C)cc2)C1=O (configuration not stated)	-5.7%	-7.8	-0.6%	?	-20.2%	?
CCCn1c(=O)n(C)c(=O)c2c(SCc3cc(C(C)=O)ccc3OCC)nc(C3CC3)nc21	2.2%	7.8	-6.0%	2.3%	25.9µM*	20.6µM*
CCCOC(=O)CSc1ncnc2sc3c(c12)CCC(C)C3 (configuration not stated)	·	·	·	·	-23.9%	-18.4%
CC(=O)c1cccc(NC(=O)c2sc3nc4n(c(=O)c3c2C)CCCCC4)c1	-2.4%	-27.4	0.0%	-0.4%	23.1µM*	?
COc1ccc(C(=O)COC(=O)CN2C(=O)c3ccccc3C2=O)c(OC)c1	-1.6%	i	5.8%	12.3%	-7.4%	-2.9%
COc1ccc(OC)c(/C=N/NC(=O)CCc2ccc(O)c(O)c2)c1	-4.3%	-26.0	-18.3%	-19.2%	?	20.6µM*
O=C(Nc1ccc(Cl)c(C(F)(F)F)c1)C1Cc2c(-c3ccccc3)ccnc2O1 (configuration not stated)	·	-1.3	?	?	?	?
O=C(Cc1ccc(S(=O)(=O)N2CCOCC2)s1)Nc1ccc(N2CCOCC2)cc1	2.7%	17.2	0.3%	8.7%	-10.3%	8.4%
Cc1oc(S(=O)(=O)N2CCCCC2)cc1NC(=O)Nc1ccccc1	9.8%	-17.2	5.2%	-12.6%	?	?
Cc1cccc(OCCCn2ccnc2)c1	·	-5.8	2.3%	-1.9%	?	20.6µM*
Cc1cccc(Cn2cnc3c(nnn3Cc3ccccc3F)c2=O)c1	·	-10.8	-0.6%	-26.1%	28.2µM*	?
CCN(CC)S(=O)(=O)c1cc(C(=O)Oc2cccc(-c3cnc4ccccc4n3)c2)ccc1OC	1.7%	15.9	-0.4%	-14.5%	20.6µM*	?
